# Results from PubChem BioAssay (NCI).
# Compounds without any hit were thinned out: in the full panel of roughly 83,000, 20% have a hit.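 Step 1: grow cells in 96-well plates. Step 2: add test compound at a single concentration. Step 3: incubate 48 h. Step 4: record percent growth.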 Values without a mark were called inactive. Calls of active or inactive are those of the source. The calls were made as follows: active = growth percent below 10; inactive = the rest.
# Test system: OVCAR-5 ovarian
# Assay: NCI-60 one-dose screen, 48 h (100 = growth as untreated, 0 = no growth, -100 = all killed)
# Details: 10 µM
row,SMILES,growth
1,C1CNC(C2=NCCN2)=N1,105%
2,CN(C)C(C)(C)CC(C)(C)C,102%
3,O=[N+]([O-])c1ccc(S(=O)(=O)NN=C2CCCCC2)cc1,114%
4,C[C@]12CC[C@@H]3c4ccc(OCC(=O)O)cc4CC[C@H]3[C@@H]1CCC2=O,107%
5,Nc1ncnc2[nH]ncc12,20.5%
6,CCCNc1ccc(C2=NCCCN2)cc1,101%
7,O=C(N/N=C/c1ccccc1O)Nc1nn[nH]n1,92.3%
8,Cc1ccc(CCCC(=O)O)c(C)c1,94.5%
9,CC(=O)c1cc2c(cc1F)C(C)(C)CCC2(C)C,90.1%
10,CN(c1ccccc1)c1ncnc2c1ncn2C,121%
11,CCCCC1(CC)COC(CCC)OC1 (stereo not given),95.9%
12,COc1cc2c3cc1Oc1c(OC)c(OC)cc4c1C(Cc1ccc(O)c(c1)Oc1ccc(cc1)CC3N(C)CC2)N(C)CC4 (stereo not given),-0.193% (active)
13,CCC(C#N)(CC)c1ccccc1,104%
14,FC(F)(F)c1ccc2c(c1)N(CCCN1CCN(C3CC3)CC1)c1ccccc1S2,89.7%
15,CC1NC(=O)NC1CCCCCC(=O)O (stereo not given),97.6%
16,COS(=O)(=O)c1ccc(Br)cc1,93.4%
17,O=[N+]([O-])c1cccc(N=Nc2ccc(O)cc2O)c1,143%
18,Cc1cc(OCCO)cc(C)c1Cl,115%
19,Cc1cc(O)ccc1O,116%
20,CCOc1ccc(Br)cc1/C=N\N=C\c1cc(Br)ccc1OCC,107%
